In the library only some 1.8% were active in any assay of this set; here they are far more common.
Bfl-1 A1 inh: caspase 3/7 activation in MEF A1-2A-BIM cells, primary screen, A1 inhibitor project, cell-based, luminescence, HTS | caspase activation, % (concentration not given with the values) | Caspase-Glo 3/7 luminescence, 3 h; percent of clofoctol response, vehicle zero | actives 0.066% (n = 330,000);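 active = over half of replicate activation scores above 10%, or exactly half above 10 with the replicate mean above 10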
ARNT-TACC3 inh: disruptors of ARNT/TACC3 protein interaction, primary screen, biochemical, AlphaScreen, single concentration; Transforming acidic coiled-coil-containing protein 3 (Homo sapiens), Q9Y6A5; AlphaScreen His-ARNT PAS-B/GST-TACC3 binding, luminescence; TACC3 fragment carries E629A point mutation; inhibition, % at 9.99 µM; actives 0.66% (n = 390,000);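 active = mean inhibition of replicates at least 50% and at least half of replicates each reaching 50%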
AI-2 QS modul: Vibrio harveyi AI-2 quorum sensing modulators, primary screen, JMH597 strain, luminescence/OD600 ratio. Vibrio harveyi JMH597 AI-2 luminescence/OD600 ratio, 9 h; hits give low values; strain lacks LuxN and CqsS sensors; 0 = neutral-control median. activity change, % at 7.5 µM. actives 0.4% (n = 300,000); in the data active = activity change below about -75%, passing the limit was not always enough;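 also: luminescence divided by OD600 gain over 9 h not by final OD600 alone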
Mot1-301 SUMO: yeast Mot1-301 growth rescue at high temperature, primary screen, SUMOylation pathway inhibitor project, S. cerevisiae, ATP luminescence, 38.5C; S. cerevisiae Mot1-301 growth rescue; percent above DMSO median, 100 means doubled; growth rescue, % at 18.8 µM; actives 1% (n = 320,000); AID 2716, 2010;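 active = every valid replicate shows activation above 250% relative to neutral control wells; inactive = the rest, any valid replicate at or below 250%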
aDG glyco up: activators of alpha-DG glycosylation, primary screen, uHTS, Pro5-aDG cells, AlphaScreen; activation, % at 10 µM; alpha-DG glycosylation AlphaScreen (IIH6); 0% Pro5, 100% B10-LARGE cell signal; actives 0.22% (n = 360,000); AID 624168, 2012;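 active = activation of at least 8% versus controls, or a plate z-score of at least 8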;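 also: Pro5 are CHO cells carrying HIG-tagged alpha-DG that lacks glycosylation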
aDG conf: alpha-DG glycosylation enhancers, retest, confirmation, single concentration, Pro5-aDG cells; shares compounds with aDG glyco up; IIH6 AlphaLISA; scaled to LARGE-overexpressing B10 cells as 100%; activation, % at 10 µM (by protocol); actives 17% (n = 600); AID 651671, 2012;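 active = activation of at least 7% in one or more replicates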;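 also: cells exposed to compound for two days before detection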
A number is an active result; . = inactive; / = no result given.

SMILES	Bfl-1 A1 inh	ARNT-TACC3 inh	AI-2 QS modul	Mot1-301 SUMO	aDG glyco up	aDG conf
O=C1SCCN1N=Cc1ccc([N+](=O)[O-])o1	/	.	/	/	7.2	3.5
COc1ccc(OC)c(Cc2nnc(CCC(=O)NC3CCCCC3)o2)c1	.	.	.	.	.	/
CCN(CC)C(=O)NCc1c(C)cc(C)cc1C	.	.	.	.	47	.
O=C(CN1C(=O)c2ccccc2S1(=O)=O)NCCSCc1ccco1	.	.	.	.	80	.
Cc1cccc(NC(=O)c2ccc([N+](=O)[O-])o2)c1C	.	.	.	.	.	/
Cc1ccc(N(Cc2cc3ccc(C)cc3[nH]c2=O)C(=O)c2ccco2)c(C)c1	.	.	.	.	2.4	.
O=C(CSc1ncc(-c2ccccc2)[nH]1)Nc1cccc(O)c1	.	.	.	.	.	/
N/C(=N\OC(=O)COc1ccc(Br)cc1Cl)c1ccccn1	.	.	.	.	14	.
CC(C)Cn1c(N)c(C(=O)COC(=O)c2ccc(Br)cc2)c(=O)n(C)c1=O	.	.	/	.	3.4	1.2
Fc1ccc(Cn2nnc(-c3ccc(CN4CCOCC4)cc3)n2)cc1	.	.	.	.	.	/
O=C(NCc1cccnc1)NC1(c2ccccc2)CC1	.	.	.	.	10	.
Cc1n[nH]c(C)c1Cc1c(F)cccc1Cl	.	.	.	.	.	/
CS(=O)(=O)c1ccc(Nc2nc(C(N)Cc3ccc(Cl)cc3)cs2)cc1 (stereo not given)	/	/	/	/	24	11
CCSCC1COC(c2cccn2Cc2ccc(C)cc2)=N1 (stereo not given)	.	.	.	.	.	/
C=CCNC(=S)N/N=C/c1ccc(C(C)(C)C)cc1	/	.	.	/	8.6	.
CCN(CC)CCn1c(=N)n(CC(=O)c2ccc(C)cc2)c2ccccc21	.	.	.	.	3.8	11
CCc1ccc(Nc2cc(=O)n(C3CCCCC3)c(=O)[nH]2)cc1	.	.	.	.	6.9	.
CCCCc1c(-c2ccccc2OC)ncn1Cc1cccc(-c2ccccc2)c1	/	/	/	/	11	.
CS(=O)(=O)c1ccccc1C(=O)NC1CCCc2ccccc21 (stereo not given)	.	.	.	.	.	/
O=C(Nc1ccccc1)N1CCCCN2[C@@H](CO)[C@@H](c3ccc(C#CC4CC4)cc3)[C@@H]2C1	/	.	/	/	/	/
Cc1cc(CNC(=O)COc2cc(F)ccc2[N+](=O)[O-])c2ccccc2n1	.	.	.	.	8.2	.
CCC(C)Nc1nc(-c2c[nH]c3ccccc23)cs1 (stereo not given)	.	/	.	.	7.7	6.9
N#CCSCC(=O)Nc1ccc(F)cc1	.	.	.	.	.	/
CC(C)CCOC(=O)C[N+](C)(C)CCOC1CC2CCC1(C)C2(C)C (stereo not given)	.	/	.	.	.	/
CCOc1cccc(-c2cc(N3CCN(CCO)CC3)n3nccc3n2)c1	/	/	/	/	6.0	.
SMILES	Bfl-1 A1 inh	ARNT-TACC3 inh	AI-2 QS modul	Mot1-301 SUMO	aDG glyco up	aDG conf
CCc1ccccc1NC(=O)CSc1nc2ccccc2nc1N1CCOCC1	.	.	.	.	13	.
C[C@H]1CN[C@@H](CCO)/C1=C\c1ccccc1	/	.	/	/	.	/
Cn1c(=O)c2c(nc(SCCN3CCOCC3)n2Cc2cccc3ccccc23)n(C)c1=O	.	.	.	.	.	/
FC(F)Oc1ccc(NC(=S)NC23CC4CC(CC(C4)C2)C3)cc1	.	.	.	.	2.0	.
CCOC(=O)c1cnc[nH]c1=O	/	.	/	/	.	/
N#C[C@H]1[C@@H](c2ccc(C#Cc3ccccc3F)cc2)[C@@H](CO)N1C(=O)C1CCCCC1	/	.	/	/	/	/
COC(=O)[C@]12CCCCC=C1N(CCc1ccc(OC)c(OC)c1)C(=O)[C@H](CC(=O)NCc1ccc(OC)c(OC)c1)C2	/	/	/	/	.	/
NC(=O)[C@@H]1CC2(CC(c3cccc(NC(=O)CC(c4ccccc4)c4ccccc4)c3)=NO2)CN1C(=O)COc1ccc(Cl)cc1 (stereo not given in full)	.	.	.	.	.	/
CCCNC(=O)C[C@@H]1C[C@H]2c3cc(NS(=O)(=O)c4ccccc4)ccc3O[C@H]2[C@H](CO)O1	/	.	/	/	/	/
O=C(/C=C/c1ccc(-c2ccccc2[N+](=O)[O-])o1)c1ccc(Br)cc1	.	.	.	.	.	/
c1csc(Cn2nnnc2CN2CCN(c3nc4ccccc4s3)CC2)c1	.	.	.	/	6.0	2.8
CCOC(=O)Nc1ccc2ncn(C)c(=O)c2c1	.	.	.	.	.	/
CC(C)NC(=O)N(C)C[C@H]1Oc2ccc(NC(=O)Cc3ccccc3)cc2C(=O)N([C@H](C)CO)C[C@@H]1C	.	.	/	.	9.5	.
Cc1nc2ccc3nc(NC(=O)c4ccc5c(c4)OCCO5)sc3c2s1	.	.	.	.	7.7	.
COc1ccccc1NC(=O)Nc1nc(C(N)Cc2ccccc2)cs1 (stereo not given)	/	/	/	/	7.4	6.9
CC(C)(C)c1ccc(-c2cc(N)n[nH]2)cc1	.	.	.	.	9.7	.
CN(C)c1nc(Oc2ccc(=O)n(C)n2)nc(N2CCOCC2)n1	.	.	.	.	6.9	.
O=C(/C=C/c1ccc2c(c1)OCO2)N1CCN(c2ccc(Cl)cc2)CC1	.	.	.	.	15	.
Cc1ccc(S(=O)(=O)NCCc2ccccc2)cc1	.	.	.	.	.	/
COC(=O)COc1ccc(S(=O)(=O)Nc2ccc(C(N)=O)cc2)cc1Cl	.	.	.	.	77	.
CN1CCN(CC(=O)Nc2nc(-c3c[nH]c4ccccc34)cs2)CC1	.	.	.	.	.	/
C[C@@H]1CN([C@H](C)CO)C(=O)c2cc(C3=CCCC3)cnc2O[C@@H]1CN(C)C(=O)c1ccccc1	/	.	/	/	/	/
O=C(C[n+]1ccc2ccccc2c1)c1ccc2ccc3ccccc3c2c1	/	/	/	/	.	/
CCOc1cc(/C=N/NC(=O)c2ccc(N(C)S(=O)(=O)c3ccccc3)cc2)ccc1OC	.	.	.	.	2.4	.
COc1ccc(NC(=O)Nc2ccc3c(c2)CC(=O)N([C@@H](C)CO)C[C@H](C)[C@H](CN(C)Cc2ccc(Oc4ccccc4)cc2)O3)cc1	/	.	/	/	/	/
SMILES	Bfl-1 A1 inh	ARNT-TACC3 inh	AI-2 QS modul	Mot1-301 SUMO	aDG glyco up	aDG conf
O=C(NCc1nc2ccccc2[nH]1)C1=C[C@H](c2ccc(C(F)(F)F)cc2)C[C@H](OCCCCO)O1	.	.	.	.	.	/
COc1cc(SC)ccc1C(=O)Nc1ccc(OCC(=O)N2CCOCC2)cc1	/	.	.	/	.	/
Cc1ccccc1OCC(=O)Nc1nnc(COc2ccccc2)s1	.	.	.	.	.	/
CCCCN(C(=O)c1ccc(COc2ccccc2)o1)c1c(N)n(CC(C)C)c(=O)[nH]c1=O	.	.	/	.	.	/
Cc1cc(C)c2c(n1)sc1c(=O)[nH]c(SCc3ccccc3)nc12	.	.	.	.	.	/
CCCOc1ccc(C(=O)N(CC(C)C)c2c(N)n(Cc3ccccc3)c(=O)[nH]c2=O)cc1	.	/	.	.	5.7	.
